Measurements from PubChem BioAssay AID1159580 (chemical genetic matrix, 2015).
In all, about 5,500 compounds went through this assay and about 2,000 (36%) were called active. About 18% were inconclusive and are not listed. Rule as the data show it: active = normalized growth mostly below about 0.91 (no sharp cut-off); inconclusive = no clear call, values can overlap the other calls; inactive = mostly above about 0.92. Some of the results follow.

Assay: chemical genetic growth profiling, strain panel (AID 1159580);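 also: tested at 20 µM; growth read once vehicle control cultures reached saturation at 30 °C; 1 = growth at the plate median or of vehicle wells; lower values mean less growth of the strain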
Details: S. cerevisiae deletion strains, growth OD
[1] = locus YHR030C, strain SLT2, hits give low values
[2] = locus YJL095W, strain BCK1, hits give low values

Measured: normalized growth

COc1ccc(-c2cc(=O)c3c(OC)c(OC)c(OC)c(OC)c3o2)cc1OC
inactive: locus YAL021C, strain ccr4, hits give low values 1 | locus YAL026C, strain drs2, hits give low values 1 | locus YAL030W, strain snc1, hits give low values 0.999 | locus YBL061C, strain skt5, hits give low values 1 | locus YBR009C, strain hhf1, hits give low values 1.02 | locus YBR023C, strain chs3, hits give low values 1.01 | locus YBR171W, strain sec66, hits give low values 1 | locus YBR231C, strain swc5, hits give low values 0.997 | locus YBR279W, strain paf1, hits give low values 0.998 | locus YCL011C, strain gbp2, hits give low values 0.988 | locus YCL016C, strain dcc1, hits give low values 0.993 | locus YCL069W, strain vba3, hits give low values 1.02 | locus YCR088W, strain abp1, hits give low values 0.996 | locus YDL005C, strain med2, hits give low values 1 | locus YDL040C, strain nat1, hits give low values 0.999 | locus YDR001C, strain nth1, hits give low values 0.991 | locus YDR069C, strain doa4, hits give low values 1.01 | locus YDR137W, strain rgp1, hits give low values 1.03 | locus YDR159W, strain sac3, hits give low values 0.96 | locus YDR195W, strain ref2 0.952 | locus YDR297W, strain sur2, hits give low values 0.986 | locus YDR334W, strain swr1, hits give low values 1.01 | locus YDR335W, strain msn5, hits give low values 1.02 | locus YDR392W, strain spt3, hits give low values 1.01 | locus YEL003W, strain gim4, hits give low values 1.01 | locus YEL037C, strain rad23, hits give low values 0.997 | locus YEL061C, strain CIN8 (second series), hits give low values 0.999 | locus YER015W, strain faa2, hits give low values 0.992 | locus YER016W, strain bim1, hits give low values 0.993 | locus YER111C, strain swi4, hits give low values 1 | locus YER155C, strain BEM2 (second series), hits give low values 0.996 | locus YFR010W, strain ubp6, hits give low values 1.02 | locus YGL167C, strain pmr1, hits give low values 1.01 | locus YGL173C, strain kem1, hits give low values 1.01 | locus YGL227W, strain vid30, hits give low values 0.985 | locus YGL240W, strain doc1, hits give low values 0.994 | locus YGL253W, strain hxk2, hits give low values 0.994 | locus YHR013C, strain ard1, hits give low values 0.973 | locus YHR027C, strain rpn1, hits give low values 1 | [1] 1.01 | locus YHR079C, strain IRE1, hits give low values 1.01 | locus YHR142W, strain chs7, hits give low values 1.01 | locus YJL092W, strain hpr5, hits give low values 0.996 | locus YJL095W, strain BCK1 (second series), hits give low values 0.992 | [2] 0.963 | locus YJL115W, strain asf1, hits give low values 0.988 | locus YJL129C, strain trk1, hits give low values 1.01 | locus YJL154C, strain vps35, hits give low values 0.983 | locus YJL164C, strain tpk1, hits give low values 1 | locus YJL166W, strain qcr8, hits give low values 0.998 | locus YJR066W, strain TOR1, hits give low values 0.976 | locus YKL160W, strain elf1, hits give low values 0.997 | locus YKR026C, strain gcn3, hits give low values 0.997 | locus YKR091W, strain srl3, hits give low values 0.996 | locus YLL001W, strain dnm1, hits give low values 0.996 | locus YLL026W, hits give low values 0.991 | locus YLL041C, strain sdh2, hits give low values 0.991 | locus YLR027C, strain aat2, hits give low values 1 | locus YLR113W, strain HOG1, hits give low values 0.941 | locus YLR221C, strain rsa3, hits give low values 0.996 | locus YLR258W, strain gsy2, hits give low values 1.01 | locus YLR262C, strain YPT6 (second series), hits give low values 1.04 | locus YLR320W, strain mms22, hits give low values 1 | locus YLR342W, strain FKS1, hits give low values 0.998 | locus YLR357W, strain rsc2, hits give low values 0.957 | locus YLR370C, strain arc18, hits give low values 0.988 | locus YLR384C, strain iki3, hits give low values 0.981 | locus YML120C, strain ndi1, hits give low values 1.01 | locus YMR058W, strain fet3, hits give low values 0.995 | locus YMR125W, strain sto1, hits give low values 1 | locus YMR129W, hits give low values 0.994 | locus YMR205C, strain PFK2, hits give low values 1.02 | locus YMR231W, strain pep5, hits give low values 1 | locus YNL071W, strain lat1, hits give low values 0.998 | locus YNL183C, strain NPR1, hits give low values 0.926 | locus YNL209W, strain ssb2, hits give low values 1 | locus YNL248C, strain rpa49, hits give low values 0.995 | locus YNL322C, strain KRE1 (second series), hits give low values 0.994 | locus YNR049C, strain mso1, hits give low values 1.01 | locus YOR001W, strain rrp6, hits give low values 0.982 | locus YOR070C, strain gyp1, hits give low values 0.988 | locus YOR080W, strain dia2, hits give low values 0.989 | locus YOR083W, strain WHI5, hits give low values 1 | locus YOR106W, strain vam3, hits give low values 1.01 | locus YOR231W, strain MKK1, hits give low values 1.02 | locus YOR265W, strain rbl2, hits give low values 1.02 | locus YOR270C, strain vph1, hits give low values 1.07 | locus YOR290C, strain snf2, hits give low values 0.988 | locus YPL051W, strain arl3, hits give low values 0.974 | locus YPL078C, strain atp4, hits give low values 0.985 | locus YPL106C, strain sse1, hits give low values 0.962 | locus YPL240C, strain hsp82, hits give low values 1 | locus YPL256C, strain CLN2, hits give low values 0.991

COc1ccc(-c2cc(=O)c3c(O)c(OC)c(OC)cc3o2)cc1O
active: locus YNL250W, strain rad50, hits give low values 0.89
inactive: locus YBR021W, strain FUR4, hits give low values 0.907 | locus YBR229C, strain ROT2, hits give low values 1.01 | locus YCL029C, strain bik1, hits give low values 0.937 | locus YDL035C, strain GPR1, hits give low values 0.929 | locus YDL074C, strain BRE1, hits give low values 0.878 | locus YDL101C, strain DUN1, hits give low values 0.997 | locus YDL134C, strain PPH21, hits give low values 1 | locus YDL185W, strain tfp1, hits give low values 0.96 | locus YDL192W, strain arf1, hits give low values 0.951 | locus YDR101C, strain arx1, hits give low values 0.926 | locus YDR150W, strain NUM1, hits give low values 0.997 | locus YDR162C, strain NBP2, hits give low values 1 | locus YDR318W, strain mcm21, hits give low values 0.99 | locus YDR388W, hits give low values 0.99 | locus YDR502C, strain sam2, hits give low values 0.953 | locus YEL061C, strain CIN8, hits give low values 1 | locus YER110C, hits give low values 0.974 | locus YER155C, strain BEM2, hits give low values 1.01 | locus YER167W, strain BCK2, hits give low values 0.979 | locus YGL078C, strain dbp3, hits give low values 0.944 | locus YGL086W, strain mad1, hits give low values 0.935 | locus YGL248W, strain PDE1, hits give low values 0.993 | locus YGR078C, strain PAC10, hits give low values 0.969 | locus YGR135W, strain pre9, hits give low values 0.971 | locus YGR229C, strain SMI1, hits give low values 0.893 | locus YGR252W, strain gcn5, hits give low values 0.994 | [1] 0.998 | locus YHR079C, strain IRE1 (second series), hits give low values 0.978 | locus YHR094C, strain hxt1, hits give low values 0.995 | locus YHR129C, strain ARP1, hits give low values 0.978 | locus YHR200W, strain rpn10, hits give low values 0.985 | locus YIL066C, strain RNR3, hits give low values 0.964 | locus YIL073C, strain SPO22, hits give low values 0.873 | locus YIL125W, strain kgd1, hits give low values 0.959 | locus YIR030C, strain dcg1, hits give low values 0.993 | [2] 0.991 | locus YJL134W, strain LCB3, hits give low values 0.998 | locus YJL168C, strain set2, hits give low values 0.993 | locus YJL187C, strain SWE1 (second series), hits give low values 0.952 | locus YJR043C, strain POL32, hits give low values 0.954 | locus YJR075W, strain HOC1, hits give low values 0.983 | locus YKL009W, strain mrt4, hits give low values 0.943 | locus YKL068W, hits give low values 0.969 | locus YKL085W, strain MDH1 (second series), hits give low values 0.985 | locus YKL085W, strain MDH1, hits give low values 0.985 | locus YKL190W, strain CNB1, hits give low values 1.01 | locus YKR001C, strain vps1, hits give low values 0.943 | locus YLR039C, strain RIC1, hits give low values 0.96 | locus YLR058C, strain SHM2, hits give low values 1 | locus YLR102C, strain apc9, hits give low values 0.988 | locus YLR262C, strain YPT6, hits give low values 0.989 | locus YLR268W, strain sec22, hits give low values 0.902 | locus YLR330W, strain CHS5, hits give low values 0.983 | locus YLR342W, strain FKS1 (second series), hits give low values 0.944 | locus YLR371W, strain rom2, hits give low values 0.985 | locus YLR418C, strain cdc73, hits give low values 0.928 | locus YML016C, strain PPZ1, hits give low values 1 | locus YML032C, strain rad52, hits give low values 0.971 | locus YML124C, strain tub3, hits give low values 0.998 | locus YMR078C, strain ctf18, hits give low values 0.988 | locus YMR223W, strain ubp8, hits give low values 0.99 | locus YMR263W, strain SAP30, hits give low values 1.05 | locus YMR307W, strain GAS1, hits give low values 0.998 | locus YNL067W, strain RPL9B, hits give low values 0.965 | locus YNL153C, strain GIM3, hits give low values 0.969 | locus YNL233W, strain BNI4, hits give low values 0.928 | locus YNL271C, strain bni1, hits give low values 0.993 | locus YNL298W, strain CLA4, hits give low values 0.996 | locus YNL307C, strain MCK1, hits give low values 0.975 | locus YNR052C, strain pop2, hits give low values 0.973 | locus YOL012C, strain htz1 1.07 | locus YOL147C, strain pex11, hits give low values 0.97 | locus YOR061W, strain CKA2, hits give low values 0.98 | locus YOR069W, strain VPS5, hits give low values 0.999 | locus YOR136W, strain idh2, hits give low values 0.98 | locus YOR144C, strain elg1, hits give low values 0.991 | locus YOR184W, strain ser1, hits give low values 0.897 | locus YOR316C, strain cot1, hits give low values 0.991 | locus YPL055C, strain LGE1, hits give low values 0.941 | locus YPR119W, strain clb2, hits give low values 0.995 | locus YPR141C, strain kar3, hits give low values 1 | locus YPR163C, strain tif3, hits give low values 0.992 | locus YPR167C, strain met16, hits give low values 0.991 | strain wtn01, hits give low values 0.92
